CHX counter: counter-screen hit for Shiga toxin inhibitors, cycloheximide; cell reporter, cycloheximide protein synthesis inhibition counterscreen; max response, %; 300,000 tested, 12% active; AID 2314; in the data active means max response mostly above about 13%, no sharp cut-off; inactive means mostly below about 14%; further: read at 38.3 µM for the half of the compounds with a filed dose; 0% is about no effect
Pf growth 96h: inhibits malaria parasite growth, 96 h; Potency, µM (titrated, usually from 28.7 µM), for the others: at the highest dose activity change, negative = inhibition, hits mostly inhibitors; P. falciparum luciferase reporter growth, 96 h; 320,000 tested, 6.9% active; active means well fitted inhibition curve with a large enough effect; inconclusive means small, poorly fitted or top-dose-only effect, or another doubt; inactive means no such curve, though single readings can be large or run the other way; further: potency means the concentration at half of the fitted maximal effect; on the % scale 0 is the no-effect control and ±100 the full control effect
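Two-generation exposure (96 h) targets delayed-death phenotype. Reporter parasites carrying integrated firefly luciferase, in red cells at 2% hematocrit and 0.05% parasitemia final, kept at 37 C, 5% CO2; luminescence loss indicates inhibition.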
Pf growth 48h: inhibits P. falciparum growth in the first generation, 48 h | AID 504832 | P. falciparum luciferase growth in erythrocytes, 48 h | 310,000 tested, 5.9% active | Potency, µM (titrated, usually from 28.7 µM), without a hit: at the highest dose activity change, negative = inhibition, most hits filed as inhibitors; active means well fitted inhibition curve with a large enough effect; inconclusive means small, poorly fitted or top-dose-only effect, or another doubt; inactive means no such curve, though single readings can be large or run the other way; further: potency means the concentration at half of the fitted maximal effect; on the % scale 0 is the no-effect control and ±100 the full control effect
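Cell-based growth assay: transgenic P. falciparum expressing firefly luciferase, cultured in red cells within RPMI 1640 containing 0.5% w/v Albumax, 24 mM bicarbonate and gentamycin. A drop in luciferase activity indicates inhibition.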
SARS PLpro yeast: SARS-CoV PLP inhibition in yeast. S. cerevisiae expressing SARS-CoV PLpro, growth rescue. Potency, µM (highest dose often 32.9 µM), for inactives: top-dose activity, positive = growth rescue, hits mostly activators. 330,000 tested, 0.19% active. AID 485353; further: potency means the concentration at half of the fitted maximal effect; 0% is about no effect; nearly all actives have a fitted effect of over 55% in size
Shiga inhibitor: inhibitors of Shiga toxin in Vero cells; Vero cells, Shiga toxin protein synthesis inhibition reporter; inhibition, % at 38.7 µM; 290,000 tested, 9.2% active; AID 2315; in the data active means inhibition mostly above about 28%, no sharp cut-off; inactive means mostly below about 43%; further: 0% is about no effect
NS1 function inh: inhibitors of influenza NS1 protein function | Potency, µM (highest dose often 46.1 µM), without a hit: at the highest dose activity, positive = more growth | 270,000 tested, 0.4% active; further: potency means the concentration at half of the fitted maximal effect; actives are rising curves; nearly all actives have a fitted effect of over 50% in size
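Recovery from NS1-induced slow growth read by OD600 in budding yeast switched to galactose assay medium (pH 6.0, -URA) at 1:100 dilution. Compound 23 nl per well; the matching strain lacking NS1 serves as control.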
* hit, by the source's call; i = inactive; u = inconclusive; x = no result given; + = active, no number; [ ] = dose if it differs, or a comment. In the library only some 21% were active in any assay of this set; here they are far more common. Unless noted, the call rests on the fitted dose curve.

SMILES	CHX counter	Pf growth 96h	Pf growth 48h	SARS PLpro yeast	Shiga inhibitor	NS1 function inh
COc1ccc(C2c3ccc4ccccc4c3Oc3ncn(CCN4CCOCC4)c(=N)c32)cc1OC (stereo not drawn)	-3	13µM*	9.3µM*	1%	-16	1%
CC(NC(=O)CNC(=O)C1CCCCC1)c1ccc(S(N)(=O)=O)cc1 (stereo not drawn)	1	23%	26%	2%	-14	7%
COc1ccc(/C=N/NC(=O)Cc2n[nH]c(=O)[nH]c2=O)cc1	-3	36%	8%	2%	25	2%
CC(=O)N1c2c(cc(Br)cc2S(=O)(=O)NCc2cccnc2)CC1C (stereo not drawn)	3	21%	9%	-3%	-5	-8%
COc1cccc(C2=NOC(C(=O)Nc3cc(C)on3)C2)c1OC (stereo not drawn)	14*	5%	-7%	0%	53	0%
O=C(COC(=O)C12CC3CC(CC(C3)C1)C2)Nc1ccccc1F	19*	99%	56%	-33%	13	-15%
CCOc1ncccc1C(=O)Nc1ccc(C)cn1	3	-25%	-3%	-1%	-13	16%
Cc1cc(C)nc(NS(=O)(=O)c2ccc(NC(=O)C3(c4ccc([N+](=O)[O-])cc4)CCCC3)cc2)n1	1	9.3µM*	10%	20%	-12	8%
COc1ccc(CNC(=O)C/C(C)=N/NC(=O)COc2cccc(C)c2)cc1	-4	-5%	4%	-2%	43	x
O=C(CCC(=O)N1CCOc2ccc(Cl)cc21)NCCCN1CCOCC1	-1	-2%	1%	-9%	-4	-3%
COCCn1nnnc1C(c1cc2cc(OC)ccc2[nH]c1=O)N1CCC(Cc2ccccc2)CC1 (stereo not drawn)	1	-5%	12µM*	-2%	14	-46%
Cc1nc2ccc(NC(=O)Cc3cccs3)cc2s1	29*	-30%	i	2%	60*	-53%
Cc1ccc(NC(=O)CCC(=O)N/N=C/c2cccnc2)cc1	-4	3.7µM*	12%	-1%	19	-1%
Cc1ccc(C)c(NC(=S)NNC(=O)c2ccco2)c1	18	7%[5.75 µM]	18%	3%	16	4%
N=c1c2c(ncn1CCN1CCOCC1)Oc1cc(O)ccc1C2c1ccccc1 (stereo not drawn)	-3	u	u	0%	2	-3%
CC(C(=O)Nc1ccc(F)cc1Cl)N1CCN(S(=O)(=O)c2cccs2)CC1 (stereo not drawn)	x	u	u	6%	x	x
CCN(Cc1ccccc1)C(c1cc2cc(C)ccc2[nH]c1=O)c1nnnn1CCOC (stereo not drawn)	-4	12µM*	u	4%	31	-37%
COc1ccccc1CNC(=O)CCC(=O)N1CCOc2ccc(Cl)cc21	-4	u	-6%	3%	3	-12%
CC(/C=C/c1ccccc1)=N/NC(=O)Cn1nnc(N)n1	-3	2%	6%	-1%	30	-6%
COc1ccc(N=c2oc3ccc(OC)cc3cc2-c2nc3ccccc3[nH]2)cc1	28*	17%	17%	x	162*	0%
Cc1cccc(OCCOC(=O)c2ccc(F)c(S(=O)(=O)N3CCOCC3)c2)c1	x	-30%	u	8%	x	x
CCOC(=O)NC(Nc1ccc(OC)cc1)(C(F)(F)F)C(F)(F)F	-3	u	12%	15%	-8	-2%
COc1cccc(N=c2oc3ccc(OC)cc3cc2-c2nc3ccccc3[nH]2)c1	40*	62%	76%	x	94*	0%
COc1ccc(NC(=O)C2CC(c3c(F)cccc3Cl)=NO2)cc1 (stereo not drawn)	18*	6%	36%	-5%	x	-8%
COc1ccc(C2c3ccc4ccccc4c3Oc3ncn(CCN4CCOCC4)c(=N)c32)cc1 (stereo not drawn)	-8	6.6µM*	12µM*	-29%	-20	2%
SMILES	CHX counter	Pf growth 96h	Pf growth 48h	SARS PLpro yeast	Shiga inhibitor	NS1 function inh
O=C(CCC(=O)Nc1ccccc1)N/N=C/C=C/c1ccccc1	10.0*	32%	34%	2%	9	11%
COc1ccc(OC)c(-n2nnnc2SCC(=O)N2CCN(C(=O)c3ccco3)CC2)c1	9	u	-9%	0%	9	3%
CC1=CC(c2ccc(Cl)cc2)n2nc(NC(=O)CCC(=O)O)nc2N1 (stereo not drawn)	-1	33%	23%	1%	-3	-4%
CCCCn1c(=O)nc2n(-c3ccc(Cl)cc3)c3ccccc3cc-2c1=O	-2	13%	-9%	2%	12	6%
C/C=C(\C)CN1CCCC(CO)(Cc2ccccc2)C1 (stereo not drawn)	-2	46%	17%	0%	9	-2%
CCc1cc2ccc(OC)cc2nc1SCC(=O)N1CCN(C(=O)c2ccco2)CC1	-2	u	u	0%	-1	-47%
O=C(Cc1cccs1)Nc1cccc(-c2nc3cc4ccccc4cc3[nH]2)c1	68*	207%	45%	-53%	120*	u
Cc1ccc(C(=O)NNC(=S)NC(=O)c2ccco2)cc1	-4	u	u	4%	18	-47%
Cc1ccc(C23CC4CC(CC(CN)(C4)C2)C3)cc1	-5	u	10µM*	-1%	-24	-3%
O=C(CCC(=O)N1CCOc2ccc(Cl)cc21)NCc1ccccc1	-3	12µM*	-14%	1%	-2	-2%
COc1ccc(C2=NOC(C(=O)Nc3ccc4c(c3)OCCO4)C2)cc1OC (stereo not drawn)	11	u	u	0%	18	-2%
Cc1[nH]ncc1-c1nc2ccccc2[nH]1	1	-18%	-12%	1%	20	4%
Cc1cccc(NC(=S)NNC(=O)c2ccco2)c1	23*	21%	6%	1%	+	3%
COc1cccc(C2Nc3ccccc3NC3=C2C(=O)CC(C)(C)C3)c1 (stereo not drawn)	-2	2%	-12%	-4%	14	-3%
O=C(CCC(=O)Nc1ccccc1)N/N=C/c1cccnc1	0	5.2µM*	7%	0%	-10	9%
Cc1ccc(-n2nnnc2SCC(=O)N2CCN(C(=O)c3ccco3)CC2)c(C)c1	-4	6.6µM*	-19%	u	-1	-14%
COc1ccc(OC)c(C2=NOC(C(=O)Nc3ccc4c(c3)OCCO4)C2)c1 (stereo not drawn)	13	-24%	-22%	0%	8	-5%
Cc1c(C(=O)Nc2ccc(S(=O)(=O)N3CCOCC3)cc2)cccc1[N+](=O)[O-]	-1	u	28%	-12%	x	-10%
CCOc1ccc(C(=O)NC(=S)Nc2ccccc2N2CCOCC2)cc1Br	-3	-6%	u	-13%	-9	26%
COc1ccc(C2(C(=O)Nc3ccc(S(=O)(=O)Nc4nc(C)cc(C)n4)cc3)CCCC2)cc1OC	0	146%	-16%	-2%	-19	3%
CC(=O)Nc1cccc(NC(=O)Cc2cccs2)c1	-1	u	-4%	-3%	-7	3%
